An excerpt weighted towards active compounds, which were near 11% of everything screened.
Sfp inh – blocks B. subtilis Sfp PPTase activity. Biochemical Sfp PPTase activity, qHTS. Potency, µM, inactives show largest response in the series, negative = inhibition, actives largely listed as inhibitors. 3.5% of 310,000 active. AID 1490. Q9F4F7;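 note: the enzyme is Sfp with the accession as filed and its product quenches rhodamine fluorescence; potency is the fitted concentration of half-maximal effect; 0% = enzyme reaction without inhibitor and -100% = no enzyme wells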
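With Hepes-Na pH 7.6 buffer containing 10 mM MgCl2, Sfp (15 nM) modified BHQ-2-YbbR (12.5 uM) using rhodamine-CoA (5 uM). Two reads 30 minutes apart at 525/598 nm yielded each well's rate.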
FBPA coupling cs – coupling enzyme interference in Giardia aldolase counter-screen. AID 2472. 0.67% of 290,000 active. coupling enzyme system counterscreen, AmpLite Red fluorescence. activity change, negative = inhibition, % at 58.2 µM, hits read low; in the data active = activity change below about -30%
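Coupling enzymes only (glyceraldehyde-3-phosphate) + compound, at 57.5 uM final, 10 min RT; add substrate/coupling/AmpLite Red mix, 20 min RT; fluorescence ex 525/em 598 nm. Actives flag coupling-system interference.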
G9a block – inhibitors of human histone lysine methyltransferase G9a; Potency, µM (top dose mostly 102 µM), for the others: at the highest dose activity, negative = inhibition, actives largely listed as inhibitors; 8.8% of 350,000 active; Q96KQ7; G9a H3K9 monomethylation, AlphaScreen, 2 h; note: potency is the fitted concentration of half-maximal effect; nearly all actives have a fitted effect of over 75% in size
Target sequence (Q96KQ7 913-1193 limits assumed): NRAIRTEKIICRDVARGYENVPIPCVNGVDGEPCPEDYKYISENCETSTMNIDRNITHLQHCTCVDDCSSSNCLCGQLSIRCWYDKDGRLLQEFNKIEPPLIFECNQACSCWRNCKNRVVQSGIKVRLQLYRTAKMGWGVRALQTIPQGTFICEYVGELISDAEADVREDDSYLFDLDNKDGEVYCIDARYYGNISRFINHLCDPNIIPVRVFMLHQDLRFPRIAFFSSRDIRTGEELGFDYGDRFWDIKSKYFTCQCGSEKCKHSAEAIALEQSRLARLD
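AlphaScreen detection with an anti-monomethyl H3K9 antibody quantified product after a 2 h room-temperature reaction containing 500 nM biotinylated H3K9 peptide, 20 µM SAM and 20 nM enzyme, which had been preincubated 15 min with compound.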
Tau FP inhib – tau fibrillization inhibition (FP); P10636; K18 P301L tau heparin fibrillization, Alexa594 FP, 6 h; Potency, µM (series often up to 57.7 µM), for inactives: at the highest dose activity, negative = inhibition, hits mostly inhibitors; 0.39% of 280,000 active; note: potency is the fitted concentration of half-maximal effect; nearly all actives have a fitted effect of over 55% in size
Target sequence (P10636 561-689 P618L limits assumed): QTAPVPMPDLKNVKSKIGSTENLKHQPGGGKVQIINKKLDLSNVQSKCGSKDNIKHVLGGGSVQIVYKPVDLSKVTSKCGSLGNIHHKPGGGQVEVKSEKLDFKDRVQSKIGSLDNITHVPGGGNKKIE
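Steps: dispense K18 P301L tau (15 uM plus 0.24 uM Alexa 594 tracer, final) in pH 7 sodium acetate; add compound; add heparin (20 uM final); incubate 6 hr, 37 C; add ThT (30 uM final); after 1 hr ambient, read FP.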
Tau fluor cs – counter-screen for tau fibril formation inhibitors. tau K18 P301L Alexa594 fluorescence, heparin fibrillization. Potency, µM (doses to about 57.7 µM), without a hit: at the highest dose activity change, negative = decrease. 0.93% of 280,000 active; note: potency is the fitted concentration of half-maximal effect; nearly all actives have a fitted effect of over 55% in size
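Human K18 P301L tau (15 uM unlabeled plus 0.24 uM Alexa 594-labeled, final) in 100 mM sodium acetate pH 7 was mixed with compound and 20 uM heparin and incubated 6 hr at 37 C.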
Tau ThT inhib – tau fibrillization inhibition (ThT binding); Potency, µM (series often up to 57.4 µM), inactives show at the top dose activity, negative = inhibition, usual class: inhibitors; AID 1460; recombinant tau K18 P301L (four-repeat tau fragment), heparin-induced fibrillization, ThT fluorescence; 2.1% of 270,000 active; note: potency is the fitted concentration of half-maximal effect; nearly all actives have a fitted effect of over 55% in size
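Recombinant human tau K18 fragment […] carrying P301L, 15 uM unlabeled plus 0.24 uM Alexa 594-labeled, was fibrillized with 20 uM heparin in 100 mM sodium acetate pH 7 for 6 hr at 37 C; 30 uM ThT fluorescence read after 1 hr.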
* = called active by the depositor; ? = inconclusive; . = not tested or not shown; [ ] = another dose, or the depositor's remark. Unless noted, calls come from the whole dose curve; as a rule, active = well fitted curve in the direction sought with a large enough effect; inconclusive = small, poorly fitted or top-dose-only effect, or another doubt; inactive = no such curve, though single readings can be large; an effect the other way counts as inactive or inconclusive. Unless noted, % is set by controls: 0 for no effect and ±100 for the full control effect.

SMILES | Sfp inh | FBPA coupling cs | G9a block | Tau FP inhib | Tau fluor cs | Tau ThT inhib
O=c1[nH]c(-c2ccccn2)cc2ccccc12 | 14% | -2 | 34% | -8% | 7% | 2%
Cc1ccc(-n2c(C)cc(C3N=C(N)Nc4nc5ccccc5n43)c2C)c(C)c1 (centres undefined) | ? | 0 | 5%[12.7 µM] | 1% | -8% | -13%
CC(=O)OCCNc1cc(N2CCN(C)CC2)c2noc3c2c1C(=O)c1ccccc1-3 | 4% | -26 | ? | ? | ? | 28µM*
COc1cc(OC)cc(C(=O)c2c(C)c(C#N)c3ccccn23)c1 | 4% | 0 | -1% | . | . | .
Cc1ccc(CN2c3ccccc3S(=O)(=O)c3ccccc32)cc1 | . | . | -28%[59 µM] | -8% | -19% | 5%
COc1ccc(OCc2ccc(-c3nc(C#N)c(NCc4ccc(F)cc4)o3)o2)cc1 | . | . | 4µM* | 4% | ? | 7%
COc1ccc(NC(=S)N(CCc2c(C)[nH]c3ccc(C)cc23)Cc2cccs2)cc1 | 0% | 0 | 50µM* | 3% | 3% | 15%
CCOC(=O)c1sc2c(c1C)c(=O)n(Cc1ccccc1)c(=O)n2CCN(C)C | -10% | 3 | -32%[12.7 µM] | . | . | .
C=CCn1c(-c2cnn(-c3ccccc3)c2N)n[nH]c1=S | -7% | 1 | 7.9µM* | 0% | -6% | -6%
C=CCOC(=O)C(C(C)=O)C(NC(=O)OC)c1ccc2ccccc2c1 (centres undefined) | -8% | -1 | . | -14%[11.6 µM] | -6%[11.6 µM] | -1%[11.5 µM]
NC(=O)c1ccc(NC(=O)CS(=O)(=O)c2cn(CC(=O)N3CCCCC3)c3ccccc23)cc1 | 7% | 1 | ? | . | . | .
O=C(/C=C\c1ccco1)c1ccc(NC(=O)c2ccco2)cc1 | 10µM* | 2 | 22µM* | -12% | ? | ?
Cc1csc(NC(=O)CSCC(=O)Nc2ccccc2)n1 | 11% | 1 | -6%[59 µM] | 1% | -1% | -6%
S=c1[nH]nc(COc2ccccc2)n1/N=C/c1cccc(Cl)c1Cl | -2% | -1 | ? | . | . | .
CCc1nc(N2CCCC(C)C2)c2oc3ccccc3c2n1 (centres undefined) | 45µM* | 4 | ? | -11% | -3% | ?
CCC1(C)Cc2c(sc(NC(=O)CCC(=O)O)c2C#N)CO1 (centres undefined) | 7% | -2 | ? | 12% | 0% | -3%
CCN1CCOC(=O)C1CC(=O)Nc1cc(Cl)ccc1C (centres undefined) | . | . | 0.71µM* | -4% | -14% | ?
CCOC(=O)C1=C(C)OC(N)=C(C#N)C1c1cc(OC)c2c(c1)OCO2 (centres undefined) | 1% | 0 | -4%[59 µM] | 0% | -9% | -16%
C/C(=N\NC(=O)c1cc2ccccc2cc1O)c1ccccn1 | 13% | . | . | . | . | .
CCOC(=O)c1ccc(NC(=O)COC)cc1 | 10% | 0 | -1%[12.7 µM] | 0% | -1% | -17%
COc1ccc(CNC(=O)CN(C)c2nn3c(=O)cc(C)nc3s2)cc1 | . | . | 2%[59 µM] | -4% | -3% | 1%
O=C1CCCC=C1[C@@H](O)C1CCCCC1 | 19% | -1 | . | -10%[11.6 µM] | -6%[11.6 µM] | -10%[11.5 µM]
CCOC(=O)c1c(C)n(C)c2ccc(O)c(CN3CCC(C)CC3)c12 | -3% | 1 | ? | 6% | -3% | -16%
Cc1cccc(/C=C2/Sc3ccc(C(=O)NCCN4CCCC4)cc3NC2=O)c1 | ? | 1 | 35µM* | . | . | .
C=CCn1c(CCSCc2ccc(OC)c(C)c2)n[nH]c1=S | 11% | 2 | 2µM* | 4% | -9% | -9%
CCc1ccccc1NC(=O)CC(NCc1ccccc1)C(=O)O (centres undefined) | -5% | -1 | 28µM* | . | . | .
COc1ccc(/C=C/C(=O)N2CCCc3ccccc32)cc1 | 79µM* | 6 | ? | 7% | 2% | 9%
NC(=O)CSc1nnc2ccc(-c3ccc(Cl)cc3)nn12 | 22% | -3 | 50µM* | -12% | 4% | 1%

Assay outcomes (PubChem BioAssay)
